The supplement of paper PMC10338343
± gives the standard deviation.

System: MILI (PIWIL2) piRISC loaded with piRNA #1 (26 nt)
Experiment: pre-steady-state target cleavage rate (min^-1); guide: piRNA #1 5'p-UGAGGUAGUAGGUUGUAUAGUAUCCA; MIWI and MILI are mouse PIWI proteins and EfPiwi is from a freshwater sponge; tags in brackets are library labels; higher = faster piRNA-guided slicing of the target
Conditions: auxiliary factor: 500 nM mouse GTSF1
How it was run: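 The pre-steady-state cleavage rate was obtained by Cleave-'n-Seq with a burst-and-steady-state fit. A transcribed, DNA-blocked target RNA library (0.1 nM) was mixed with 1 nM active affinity-purified piRISC carrying one synthetic guide, with or without 500 nM GTSF1 partner protein, in HEPES–potassium acetate buffer at 33 °C for 0–8 or 0–960 min. Uncleaved targets were sequenced and normalised to depth and to weakly complementary targets, with three trials pooled and k3 capped at 0.0001 min^-1.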

Row | Sequence | pre-steady-state target cleavage rate
1 | GGAGACGAUACUAUACAACCAUACUACCUCA | 0.00651 ± 0.0034
2 | GGAGACCUAACUAUACAACCUAAUACCUCA | 0.0504 ± 0.013
3 | GGAGUGGAAACUAUACAACCUACUACGUCA | 0.0633 ± 0.012
4 | GGAGUGGUUACUAUUCAACCUACUACCUCA | 0.202 ± 0.012
5 | GGAGACCAUACUAUACAACCAACUACCUCA | 0.00362 ± 0.0025
6 | GGAGUGGAUACAAUACAACCUACAACCUCA | 0.0772 ± 0.01
7 | GGAGAGGAUACUAUACAAGCUACUAGCUCA | 0.0601 ± 0.013
8 | GGAGACCUUACUAUACAUCCUACUACCUGA | 0.195 ± 0.033
9 | GGAGUGGGUACUAUACAACCUACUACCUCA | 0.148 ± 0.01
10 | GGAGUGGAUACUAUACAACGUACUACGUCA | 0.0108 ± 0.0027
11 | GGAGAGGAUACUAUACAACCUACAUACCUCA | 0.123 ± 0.012
12 | GGAGUGGAUACUAUACAACCUACUACCUCA [g2:g26:cont:t1A] | 0.2 ± 0.011
13 | GGAGUGGAUACUUUACAUCCUACUACCUCA | 0.253 ± 0.012
14 | GGAGUGGAUACUAAACAAGCUACUACCUCA | 0.211 ± 0.013
15 | GGAGACCAUACUUUACAACCUACUACCUGA | 0.0887 ± 0.018
16 | GGAGACCUAACUAUACAAGCUACUACCUGA | 0.235 ± 0.043
17 | GGAGACCUAUGAAUACAACCUACUACCUCG [g2:g18:cont:t1G] | 0.0085 ± 0.002
18 | GGAGACCUUACUAUACAACCUACUAACCUCA | 0.178 ± 0.018
19 | GGAGACGAAACAAUACAACCUACUACCUCA | 0.167 ± 0.026
20 | GGAGACCUAACAUAUACAACCUACUACCUCA | 0.026 ± 0.012

Row | Sequence | pre-steady-state target cleavage rate
21 | GGAGUGGAUACUAUACAAGCUACUACCUGA | 0.0875 ± 0.014
22 | GGAGACCUUACUAUACAACCUACUACGUCA | 0.0741 ± 0.01
23 | GGAGACCUAUCUAUACAACCUACUACCUGA | 0.074 ± 0.011
24 | GGAGACCUAUCUAUACAACCUACUACCUCU [g2:g20:cont:t1U] | 0.0927 ± 0.011
25 | GGAGACCAUACUAUACAUCCUACUACCUGA | 0.23 ± 0.034
26 | GGAGACGAUACUAUAUCAACCUACUACCUCA | 0.123 ± 0.013
27 | GGAGACGAUACUAUACAACCUACUACCAGA | 0.125 ± 0.02
28 | GGAGUGGAUACAAUACAACCUACUAGCUCA | 0.0614 ± 0.0087
29 | GGAGACCUUACUAUACACCCUACUACCUCA | 0.058 ± 0.0099
30 | GGAGAGGAUACUAUACCACCUACUACCUCA | 0.212 ± 0.019
31 | GGAGAGGAUACUAUACAACCUCACUACCUCA | 0.00456 ± 0.0027
32 | GGAGAGGAUACUAUUCAACCUUCUACCUCA | 0.00949 ± 0.0023
33 | GGAGAGGAUACUCAUACAACCUACUACCUCA | 0.149 ± 0.015
34 | GGAGACCUUACUAUACAACGUACUUCCUCA | 0.0242 ± 0.0053
35 | GGAGACCUUAGAAUACAACCUACUACCUCA | 0.011 ± 0.004
36 | GGAGACCUUACUAUACAACCUACUACCUAA | 0.154 ± 0.019
37 | GGAGAGGAUACUAUACAACCUAGCUACCUCA | 0.0538 ± 0.0062
38 | GGAGUGGAUACUAUACAUCCUACUAGCUCA | 0.0444 ± 0.0086
39 | GGAGAGGUUACUAUACAACCUACUACCUCA | 0.197 ± 0.014
40 | GGAGAGGAUACUAUACAAGCAACUACCUCA | 0.00819 ± 0.0023
